Data from paper PMC11006913.
Residue numbers refer to the chain shown, from its start.

Tests used:
Test in all cases: PBM; 200 nM protein, PBS
Conditions in all cases: dsDNA, one strand shown
CRX [1] = biological target: CRX (Homo sapiens, UniProt O43186 26-111)
CRX [2] = biological target: CRX (Homo sapiens, UniProt O43186 26-111, E42D)
CRX [3] = biological target: CRX (Homo sapiens, UniProt O43186 26-111, R41L)
NKX2-4 [4] = biological target: T1, NKX2-4 (Homo sapiens, UniProt Q9H2Z4 175-261, P217L)
T1 sequence: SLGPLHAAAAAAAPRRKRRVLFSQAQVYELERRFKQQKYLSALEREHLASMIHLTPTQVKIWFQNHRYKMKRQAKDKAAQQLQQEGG

HOXA4 [5] = biological target: HOXA4 (Homo sapiens, UniProt Q00056 201-287, W262R)
Chain of HOXA4 (Homo sapiens, UniProt Q00056 201-287, W262R) (Q00056 201-287 W262R): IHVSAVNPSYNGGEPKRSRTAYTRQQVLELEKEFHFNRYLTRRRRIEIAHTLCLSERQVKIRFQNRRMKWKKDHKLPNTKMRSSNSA

HOXC9 [6] = biological target: HOXC9 (Homo sapiens, UniProt P31274 178-260, K195R)
Chain of HOXC9 (Homo sapiens, UniProt P31274 178-260, K195R) (P31274 178-260 K195R): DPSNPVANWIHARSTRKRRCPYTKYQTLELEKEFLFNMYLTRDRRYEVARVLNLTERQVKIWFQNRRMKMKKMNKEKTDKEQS

NKX2-4 [7] = biological target: T2, NKX2-4 (Homo sapiens, UniProt Q9H2Z4 175-261, T231S)
T2 sequence: T1 sequence with L43P, T57S

NKX2-4 [8] = biological target: T3, NKX2-4 (Homo sapiens, UniProt Q9H2Z4 175-261)
T3 sequence: T1 sequence with L43P

HOXA4 [9] = biological target: HOXA4 (Homo sapiens, UniProt Q00056 201-287, R217L)
Chain of HOXA4 (Homo sapiens, UniProt Q00056 201-287, R217L) (Q00056 201-287 R217L): as the sequence (Q00056 201-287 W262R) above, with R17L, R62W counted along it

HOXC9 [10] = biological target: HOXC9 (Homo sapiens, UniProt P31274 178-260)
Chain of HOXC9 (Homo sapiens, UniProt P31274 178-260) (P31274 178-260): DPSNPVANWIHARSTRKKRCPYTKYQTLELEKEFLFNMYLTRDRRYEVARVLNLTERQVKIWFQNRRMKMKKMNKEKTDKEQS

MSX2 [11] = biological target: MSX2 (Homo sapiens, UniProt P35548 130-214, R199I)
Chain of MSX2 (Homo sapiens, UniProt P35548 130-214, R199I) (P35548 130-214 R199I): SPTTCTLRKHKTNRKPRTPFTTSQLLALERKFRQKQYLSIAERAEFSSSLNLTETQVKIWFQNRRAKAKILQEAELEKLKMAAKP

HOXC9 [12] = biological target: HOXC9 (Homo sapiens, UniProt P31274 178-260, R193K)
Chain of HOXC9 (Homo sapiens, UniProt P31274 178-260, R193K) (P31274 178-260 R193K): as the sequence (P31274 178-260) above, with R16K counted along it

HOXA4 [13] = biological target: HOXA4 (Homo sapiens, UniProt Q00056 201-287)
Chain of HOXA4 (Homo sapiens, UniProt Q00056 201-287) (Q00056 201-287): as the sequence (Q00056 201-287 W262R) above, with R62W counted along it

MSX2 [14] = biological target: MSX2 (Homo sapiens, UniProt P35548 130-214)
Chain of MSX2 (Homo sapiens, UniProt P35548 130-214) (P35548 130-214): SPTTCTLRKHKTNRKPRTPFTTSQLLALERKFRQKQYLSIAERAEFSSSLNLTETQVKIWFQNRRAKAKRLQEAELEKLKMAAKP

NKX2-4 [15] = biological target: T4, NKX2-4 (Homo sapiens, UniProt Q9H2Z4 175-261, R246Q)
T4 sequence: T1 sequence with L43P, R72Q

HOXC9 [16] = biological target: HOXC9 (Homo sapiens, UniProt P31274 178-260, R222W)
Chain of HOXC9 (Homo sapiens, UniProt P31274 178-260, R222W) (P31274 178-260 R222W): as the sequence (P31274 178-260) above, with R45W counted along it

MSX2 [17] = biological target: MSX2 (Homo sapiens, UniProt P35548 130-214, F161Y)
Chain of MSX2 (Homo sapiens, UniProt P35548 130-214, F161Y) (P35548 130-214 F161Y): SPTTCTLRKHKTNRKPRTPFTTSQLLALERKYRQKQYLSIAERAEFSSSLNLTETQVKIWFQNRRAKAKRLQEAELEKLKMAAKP

HOXA4 [18] = biological target: HOXA4 (Homo sapiens, UniProt Q00056 201-287, W262F)
Chain of HOXA4 (Homo sapiens, UniProt Q00056 201-287, W262F) (Q00056 201-287 W262F): as the sequence (Q00056 201-287 W262R) above, with R62F counted along it

PITX2 = PITX2 (Homo sapiens, UniProt Q99697 72-157)

Chain of CRX (Homo sapiens, UniProt O43186 26-111) (O43186 26-111): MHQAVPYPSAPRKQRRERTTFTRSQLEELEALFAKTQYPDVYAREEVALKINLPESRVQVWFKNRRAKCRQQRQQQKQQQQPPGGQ
Chain of CRX (Homo sapiens, UniProt O43186 26-111, R41L) (O43186 26-111 R41L): as the sequence (O43186 26-111) above, with R16L counted along it
Chain of CRX (Homo sapiens, UniProt O43186 26-111, E42D) (O43186 26-111 E42D): as the sequence (O43186 26-111) above, with E17D counted along it

Which results are given for CGAGTGCG?
binding signal (CRX [1]): 8.19 upbm affinity estimate (log intensity, higher = more binding, comparable within an allelic series); binding signal (CRX [2]): 8.15 upbm affinity estimate (log intensity, higher = more binding, comparable within an allelic series); binding signal (CRX [3]): 8.17 upbm affinity estimate (log intensity, higher = more binding, comparable within an allelic series)

Which results are given for CTTAAGCC?
binding signal (CRX [1]): 12.7 upbm affinity estimate (log intensity, higher = more binding, comparable within an allelic series); binding signal (CRX [3]): 11.9 upbm affinity estimate (log intensity, higher = more binding, comparable within an allelic series)

With CACCAGGC as the sequence, how does the binding signal (CRX [1]) read?
Its binding signal is 8.58 upbm affinity estimate (log intensity, higher = more binding, comparable within an allelic series).

What about the binding signal (CRX [2]) of the same sequence?
Its binding signal is 8.49 upbm affinity estimate (log intensity, higher = more binding, comparable within an allelic series).

What about the binding signal (CRX [3]) of the same sequence?
Its binding signal is 8.39 upbm affinity estimate (log intensity, higher = more binding, comparable within an allelic series).

For GCGACCGC, which binding signal (NKX2-4 [4]) is on record?
Its binding signal is 9.58 upbm affinity estimate (log intensity, higher = more binding, comparable within an allelic series).

And the binding signal (HOXA4 [5])?
Its binding signal is 9.61 upbm affinity estimate (log intensity, higher = more binding, comparable within an allelic series).

What about the binding signal (HOXC9 [6]) of the same sequence?
Its binding signal is 9.65 upbm affinity estimate (log intensity, higher = more binding, comparable within an allelic series).

What about the binding signal (NKX2-4 [7]) of the same sequence?
Its binding signal is 9.41 upbm affinity estimate (log intensity, higher = more binding, comparable within an allelic series).

And the binding signal (NKX2-4 [8])?
The binding signal was 9.53 upbm affinity estimate (log intensity, higher = more binding, comparable within an allelic series).

And the binding signal (HOXA4 [9])?
The binding signal was 9.65 upbm affinity estimate (log intensity, higher = more binding, comparable within an allelic series).

What about the binding signal (HOXC9 [10]) of the same sequence?
The binding signal was 9.71 upbm affinity estimate (log intensity, higher = more binding, comparable within an allelic series).

And the binding signal (MSX2 [11])?
Its binding signal is 9.49 upbm affinity estimate (log intensity, higher = more binding, comparable within an allelic series).

What about the binding signal (HOXC9 [12]) of the same sequence?
The binding signal was 9.6 upbm affinity estimate (log intensity, higher = more binding, comparable within an allelic series).

And the binding signal (HOXA4 [13])?
The binding signal was 9.86 upbm affinity estimate (log intensity, higher = more binding, comparable within an allelic series).

And the binding signal (MSX2 [14])?
Its binding signal is 9.38 upbm affinity estimate (log intensity, higher = more binding, comparable within an allelic series).

And the binding signal (NKX2-4 [15])?
Its binding signal is 9.69 upbm affinity estimate (log intensity, higher = more binding, comparable within an allelic series).

And the binding signal (HOXC9 [16])?
Its binding signal is 9.64 upbm affinity estimate (log intensity, higher = more binding, comparable within an allelic series).

What about the binding signal (MSX2 [17]) of the same sequence?
The binding signal was 9.56 upbm affinity estimate (log intensity, higher = more binding, comparable within an allelic series).

And the binding signal (HOXA4 [18])?
The binding signal was 9.79 upbm affinity estimate (log intensity, higher = more binding, comparable within an allelic series).

For CTTGCTAC, which binding signal (CRX [1]) is on record?
Its binding signal is 8.21 upbm affinity estimate (log intensity, higher = more binding, comparable within an allelic series).

And the binding signal (CRX [2])?
Its binding signal is 8.34 upbm affinity estimate (log intensity, higher = more binding, comparable within an allelic series).

What about the binding signal (CRX [3]) of the same sequence?
The binding signal was 8.28 upbm affinity estimate (log intensity, higher = more binding, comparable within an allelic series).

Which binding signal (CRX [1]) does the source give for CCTGGTGC here?
Its binding signal is 8.29 upbm affinity estimate (log intensity, higher = more binding, comparable within an allelic series).

And the binding signal (CRX [2])?
The binding signal was 8.25 upbm affinity estimate (log intensity, higher = more binding, comparable within an allelic series).

And the binding signal (CRX [3])?
Its binding signal is 8.32 upbm affinity estimate (log intensity, higher = more binding, comparable within an allelic series).

Which binding signal (CRX [1]) does the source give for AGATTAAC here?
Its binding signal is 12.9 upbm affinity estimate (log intensity, higher = more binding, comparable within an allelic series).

What about the binding signal (PITX2) of the same sequence?
The binding signal was 12.7 upbm affinity estimate (log intensity, higher = more binding, comparable within an allelic series).

What about the binding signal (CRX [3]) of the same sequence?
Its binding signal is 12.6 upbm affinity estimate (log intensity, higher = more binding, comparable within an allelic series).

For CGGGTCAC, which binding signal (CRX [1]) is on record?
Its binding signal is 7.89 upbm affinity estimate (log intensity, higher = more binding, comparable within an allelic series).

What about the binding signal (CRX [2]) of the same sequence?
Its binding signal is 8.08 upbm affinity estimate (log intensity, higher = more binding, comparable within an allelic series).

And the binding signal (CRX [3])?
The binding signal was 8.09 upbm affinity estimate (log intensity, higher = more binding, comparable within an allelic series).

What does the source list for AGATTAGG?
binding signal (CRX [1]): 12.7 upbm affinity estimate (log intensity, higher = more binding, comparable within an allelic series); binding signal (PITX2): 12.3 upbm affinity estimate (log intensity, higher = more binding, comparable within an allelic series); binding signal (CRX [3]): 12.2 upbm affinity estimate (log intensity, higher = more binding, comparable within an allelic series)
